Only a selection was taken, and hits are over-represented in it overall.
Vaccinia pol inh – vaccinia E9 polymerase processive synthesis inhibitors, primary screen, biochemical, absorbance; in vitro processive DNA synthesis, absorbance read-out; active compounds read low; Vaccinia virus DNA polymerase (E9) processive complex; normalized absorbance, % (test concentration not listed); actives 0.94% (n = 46,000); AID 493162, 2011; in the data active = normalized absorbance mostly below about 85%, no sharp cut-off; inactive = mostly above about 86%
* hit, by the source's call; ! = not active in a repeat.

SMILES	Vaccinia pol inh
Cc1ccnc(NC(=O)c2cccs2)c1	100
CCN(CC)C(=O)C(C(=O)c1ccccc1)n1cc(Cl)ccc1=O (configuration not stated)	100
COCCn1c(=NC(=O)c2cccs2)sc2cc(C(=O)OC)ccc21	104
Oc1ccc(Cl)cc1	103
COc1ccc(C(=O)OCC(=O)N(C)C2CCCCC2)cc1	106
O=C1C=C(Nc2ccc(F)c(C(F)(F)F)c2)c2ccccc2C1=O	98
CCOc1ccc(C(=O)NCC(=O)O)cc1	81
N#CC1=C(SCc2ccccc2)SC(c2ccc(C(=O)O)cc2)NC1=O (configuration not stated)	60*
O=C(CSC(F)(F)F)Nc1ccccn1	102
Cc1cc(N)c2ccccc2[n+]1CCCCCCCCCC[n+]1c(C)cc(N)c2ccccc21	35*
Cc1nc2ccccc2c2oc(C(=O)N3CCC(C)CC3)cc12	97
Cc1cc(NCc2ccco2)ncn1	100
Cc1ccc(N)c(C(O)(C(F)(F)F)C(F)(F)F)c1	102
Cc1cc(C)nc(NC2=NCCN2)n1	48*

Compound activity: PubChem BioAssay, ICCB-Longwood Screening Facility, Harvard Medical School
